Experimental data published in PubChem BioAssay (Tox21).
Results filed as inconclusive are left out. Entries that show only a call come without a potency. Calls of active or inactive are those of the source. The call rests on the fitted dose curve; in most records, active means well fitted cell-killing curve with a large enough effect in the repeat runs; inconclusive means weak or mixed curves, or effect the other way; inactive means flat fitted curve, though single readings scatter.

Experiment: qHTS assay to identify small molecule antagonists of the constitutive androstane receptor (CAR) signaling pathway - cell viability counter screen (AID 1224837); further: nearly all actives have a fitted effect of over 45% in size
Conditions: HepG2-CYP2B6-hCAR viability, CellTiter-Fluor, 23 h, co-treated with 50 nM CITCO; series mostly up to 92.4 µM
Source text: National Center for Advancing Translational Sciences [NCATS]
NIH Chemical Genomics Center [NCGC]
U.S. Environmental Protection Agency [EPA]
National Institutes of Environmental Health Sciences [NIEHS]
National Toxicology Program [NTP]
U.S. Food and Drug Administration [FDA]
The constitutive androstane receptor (CAR) is a nuclear receptor which regulates multiple drug metabolizing enzymes (DMEs) and transporters. Activating CAR will generally increase the transcription and subsequent translation of CYP2B6 and CYP3A4. These two DMEs represent about 50% of the drug metabolizing potential in the body. When CAR is deactivated, the metabolizing potential in the body will decrease, subsequently increasing the toxicity in the body or lowering the therapeutic potential of a pro-drug. Recently, there have also been studies performed indicating CARs role in energy metabolism and cancer therapy. Therefore, inhibiting CARs activity could have a potential effect on diabetes and cancer. Identifying environmental toxins and compounds which modulate CAR, through the use of the Tox21 10K compound collection, will be an important step in determining the toxicity and potential therapeutic effects these factors will have on the human body. To differentiate true CAR antagonists from cytotoxic substances, the assay is multiplexed with a cell viability assay.
Tox21 Assay Protocol Summary:
A double-stable (hCAR and CYP2B6-2.2kb) transfected cell line, derived from human hepatoma (HepG2) cells, was utilized for the duration of the quantitative high-throughput screens. The HepG2-CYP2B6-hCAR cells were dispensed at 2500 cells/4 uL/well in 1536-well white solid bottom plates using a Multidrop Combi. After the assay plates were incubated at 37 C/5% CO2 for 4 hrs, 23 nL of compounds at 15 concentrations (from 5-48 columns) or positive control (from 1 to 4 columns) were transferred to the assay plates using a Pintool station. One uL of CITCO (final concentration = 50 nM) was added, using a Flying Reagent Dispenser, inside each well. After a 23 hr incubation period at 37 C/5% CO2, 1 uL of CellTiter-Fluor reagent was added into each well of the assay plates using a Flying Reagent Dispenser. The fluorescence intensity in the plates was then measured using a ViewLux plate reader.
Potency means the concentration at half of the fitted maximal effect.

**Q.** With `CC(C)c1ccccc1C(C)C` as the compound, how does the Potency read?
**A.** inactive

**Q.** For `Cl/C(=C\n1cncn1)c1ccc(Cl)cc1Cl`, which Potency is on record?
**A.** inactive

**Q.** With `O=C(O)c1cn(C2CC2)c2cc(Cl)c(F)cc2c1=O` as the compound, how does the Potency read?
**A.** inactive

**Q.** For `CCCCOc1cc(C(=O)OCCN(CC)CC)ccc1N`, which Potency is on record?
**A.** inactive

**Q.** Which Potency does the source give for `Oc1ccc2c(c1)OCO2` here?
**A.** inactive

**Q.** With `CC(C)(C)c1cc(CO)cc(C(C)(C)C)c1O` as the compound, how does the Potency read?
**A.** inactive

**Q.** For `CC1(C)CCC(C)(C)c2cc(NC(=O)c3ccc(C(=O)O)cc3)ccc21`, which Potency is on record?
**A.** inactive

**Q.** Which Potency does the source give for `CCOC(=O)CC(C)C` here?
**A.** inactive

**Q.** With `Nc1ccc(C(=O)Nc2ccccc2N)cc1` as the compound, how does the Potency read?
**A.** inactive

**Q.** For `CCCCCOC(=O)c1ccc(O)cc1`, which Potency is on record?
**A.** inactive

**Q.** Which Potency does the source give for `CC(C)c1cccc(C(C)C)c1NC(=O)NS(=O)(=O)c1cc(C(C)(C)O)co1` here?
**A.** inactive

**Q.** Which Potency does the source give for `N=C(N=C(N)N)N1CCOCC1` here?
**A.** inactive

**Q.** With `Cc1occc1S` as the compound, how does the Potency read?
**A.** inactive

**Q.** Which Potency does the source give for `CC(C)CC=O` here?
**A.** inactive

**Q.** Which Potency does the source give for `Cn1c(=O)c2c(ncn2CC(O)CO)n(C)c1=O` (stereo not given) here?
**A.** inactive

**Q.** Which Potency does the source give for `Oc1ccc(Cc2ccccc2)cc1` here?
**A.** inactive

**Q.** With `CN1CCC(OC(c2ccccc2)c2ccccc2)CC1` as the compound, how does the Potency read?
**A.** inactive

**Q.** For `O=C(NS(=O)(=O)/C=C/c1cccs1)c1ccc(F)cc1Br`, which Potency is on record?
**A.** inactive

**Q.** For `OCC1CC2CC1C1CCC(CO)C21` (stereo not given), which Potency is on record?
**A.** inactive

**Q.** For `CCCCCc1ccc(N)cc1`, which Potency is on record?
**A.** inactive

**Q.** Which Potency does the source give for `CC(=O)NCCCS(=O)(=O)O` here?
**A.** inactive

**Q.** Which Potency does the source give for `Nc1cnn([C@@H]2O[C@H](CO)[C@@H](O)[C@H]2O)c(=O)n1` here?
**A.** inactive

**Q.** For `O=C(O)Cc1sc(-c2ccccc2)nc1-c1ccc(Cl)cc1`, which Potency is on record?
**A.** inactive

**Q.** Which Potency does the source give for `C=CC(C)(CCC=C(C)C)OC(=O)c1ccccc1` (stereo not given) here?
**A.** inactive

**Q.** Which Potency does the source give for `CCCCOC(=O)c1ccccc1C(=O)OCC(CC)CCCC` (stereo not given) here?
**A.** inactive

**Q.** For `CC(C)NCC(O)c1cc(O)cc(O)c1` (stereo not given), which Potency is on record?
**A.** inactive

**Q.** With `NC(N)=N/N=C/c1c(Cl)cccc1Cl` as the compound, how does the Potency read?
**A.** 23.7 µM (active)

**Q.** For `CCCCOCCOCCOCCOCCO`, which Potency is on record?
**A.** inactive

**Q.** With `CCOC(=S)SSC(=S)OCC` as the compound, how does the Potency read?
**A.** inactive

**Q.** For `CCN(CC)CCOC(=O)C1(c2ccccc2)CCCC1`, which Potency is on record?
**A.** inactive

**Q.** With `N#CCCNCCC#N` as the compound, how does the Potency read?
**A.** inactive

**Q.** Which Potency does the source give for `COC(Cc1ccccc1)OC` here?
**A.** inactive

**Q.** With `CC(=O)c1c(C)c([N+](=O)[O-])c(C(C)(C)C)c([N+](=O)[O-])c1C` as the compound, how does the Potency read?
**A.** inactive

**Q.** Which Potency does the source give for `C=CC[N+]1([C@H]2C[C@H]3[C@@H]4CC[C@H]5C[C@H](OC(C)=O)[C@@H](N6CCCCC6)C[C@]5(C)[C@H]4CC[C@]3(C)[C@H]2OC(=O)CC)CCCCC1` here?
**A.** inactive

**Q.** Which Potency does the source give for `CCOC(=O)CC(=O)c1cc(F)c(Cl)nc1Cl` here?
**A.** inactive

**Q.** For `Cc1cccc(Oc2ccccc2)c1`, which Potency is on record?
**A.** inactive

**Q.** For `CCC(=O)OC(C)(C)C1CC=C(C)CC1` (stereo not given), which Potency is on record?
**A.** inactive

**Q.** For `C[C@H](CCC(=O)O)[C@H]1CC[C@H]2[C@@H]3[C@H](O)C[C@@H]4C[C@H](O)CC[C@]4(C)[C@H]3CC[C@]12C`, which Potency is on record?
**A.** inactive

**Q.** Which Potency does the source give for `O=C(O)C(c1ccc(Cl)cc1)c1ccc(Cl)cc1` here?
**A.** inactive

**Q.** Which Potency does the source give for `O=C(O)c1cccc(N(Cc2cccnc2)c2ccc(OC(F)F)c(OC(F)F)c2)c1` here?
**A.** inactive
